# Records with an inconclusive call do not appear. Entries that show only a call come without a potency. Calls of active or inactive are those of the source. Unless noted, calls follow the shape of the dose curve; as a rule, active = well fitted curve in the direction sought with a large enough effect in the repeat runs; inconclusive = weak or mixed curves; inactive = no such curve, though single readings can be large; an effect the other way counts as inactive or inconclusive.
# Experiments:
# [1] = qHTS assay for small molecules that induce genotoxicity in human embryonic kidney cells expressing luciferase-tagged ATAD5 (AID 651632); conditions: HEK293T ATAD5-luciferase induction, 16 h; series mostly up to 83.3 µM; also: nearly all actives have a fitted effect of over 15% in size
# Outline: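 Increased luciferase signal from ATAD5-tagged reporter cells indicates DNA-damage-driven ATAD5 induction. HEK293T cells are treated for 16 hr at 37C before detection with Amplite.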
# [2] = qHTS assay for small molecule agonists of the p53 signaling pathway - cell viability (AID 651633; calls by dose curve;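 also: p53RE-bla HCT reporter cells with a stable beta-lactamase p53 reporter; nearly all actives have a fitted effect of over 30% in size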); conditions: p53RE-bla HCT-116 viability, ATP luminescence, 16 h; series mostly up to 83.3 µM
# Outline: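 Viability counter-read: CellTiter-Glo luminescence (30 min, room temperature) in the same p53RE-bla plates. These plates had been exposed to compounds for 16 h at 37 C.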
# [3] = qHTS assay for small molecules that induce genotoxicity in human embryonic kidney cells expressing luciferase-tagged ATAD5 - cell viability (AID 651634; calls by dose curve; also: nearly all actives have a fitted effect of over 25% in size; also: potency is read from the fitted curve at half-maximal effect); conditions: HEK293T ATAD5-luc cells viability, CellTiter-Fluor, 15.5 h; series mostly up to 83.3 µM
# Outline: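 Cytotoxicity counterscreen in HEK293T cells bearing an ATAD5-luciferase reporter: live-cell protease activity measured by CellTiter-Fluor fluorescence after 15.5 hr compound exposure.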
# [4] = qHTS assay for small molecule disruptors of the mitochondrial membrane potential - cell viability (AID 720634; calls by dose curve;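 also: human HepG2 liver cancer cells; nearly all actives have a fitted effect of over 20% in size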); conditions: HepG2 viability, ATP luminescence (CellTiter-Glo), 1 h; series mostly up to 83.2 µM
# Outline: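 After overnight attachment at 37 C, HepG2 cells received compound or DMSO vehicle for 1 hr. Viability is then taken from ATP-driven luminescence following a 30 min room-temperature CellTiter-Glo step.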
# [5] = qHTS assay to test for compound auto fluorescence at 590 nm (red) in HepG2 cells (AID 720674); conditions: HepG2 autofluorescence, red 540/590 nm, 1 h; series mostly up to 91.3 µM
# Outline: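 We screened compounds on adherent HepG2 cells, incubating them for an hour at 37 C in 5% CO2 before reading emission at 590 nm under 540 nm excitation; values reflect equivalence to Rose Bengal sodium fluorescence.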
# [6] = qHTS assay to test for compound auto fluorescence at 535 nm (green) in HepG2 cells (AID 720675); conditions: green autofluorescence 485/535 nm, 1 h; series mostly up to 91.3 µM
# [7] = qHTS assay to test for compound auto fluorescence at 460 nm (blue) in HEK293 cells (AID 720678); conditions: blue autofluorescence 405/460 nm; series mostly up to 91.3 µM
# Outline: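 Auto fluorescence in the blue band was quantified as triamterene equivalency. HEK293 cells were seeded at 2,000/well, dosed after a 4-5 hr attachment, and kept overnight at 37C before the 405/460 nm reading.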
# [8] = qHTS assay to test for compound auto fluorescence at 590 nm (red) in HEK293 cells (AID 720679); conditions: red autofluorescence 540/590 nm; series mostly up to 91.3 µM
# Outline: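 Autofluorescence equivalency to Rose Bengal sodium, 540/590nm, in HEK293 cells exposed overnight to 23 nL compound per well.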
# [9] = qHTS assay to test for compound auto fluorescence at 535 nm (green) in HEK293 cells (AID 720680); conditions: green autofluorescence 485/535 nm; series mostly up to 91.3 µM
# [10] = qHTS assay to test for compound auto fluorescence at 460 nm (blue) in HEK293 cell free culture (AID 720681); conditions: cell-free medium, autofluorescence 405/460 nm (blue); series mostly up to 91.3 µM
# Outline: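 Blue fluorescence (Ex 405/Em 460 nm, triamterene-equivalent) was read immediately after pin transfer of compound or DMSO into medium (DMEM, 10% FBS) without cells.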
# [11] = qHTS assay to test for compound auto fluorescence at 535 nm (green) in HEK293 cell free culture (AID 720682); conditions: cell-free medium, green autofluorescence 485/535 nm, hits give high values; series mostly up to 91.3 µM
# Outline: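 Using fluorescein as calibrant, autofluorescence was quantified at 485/535 nm in cell-free DMEM containing 10% FBS after pintool addition of compound or vehicle.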
# [12] = qHTS assay to test for compound auto fluorescence at 590 nm (red) in HEK293 cell free culture (AID 720683); conditions: cell-free medium autofluorescence, Ex540/Em590 red; series mostly up to 91.3 µM
# Outline: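 Red-channel autofluorescence of compounds in culture medium (DMEM, 10% FBS), no cells, measured at 540/590 nm. Rose Bengal sodium is the reference fluorophore for equivalence.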
# [13] = qHTS assay to test for compound auto fluorescence at 460 nm (blue) in HepG2 cell free culture (AID 720685); conditions: Cell-free culture medium, blue autofluorescence 405/460 nm; series mostly up to 91.3 µM
# Outline: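 Compound (23 nL) or DMSO pinned into cell-free MEM with 10% FBS; blue fluorescence read at 405/460 nm excitation/emission, expressed as auto-fluorescence equivalency to triamterene.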
# [14] = qHTS assay to test for compound auto fluorescence at 535 nm (green) in HepG2 cell free culture (AID 720686); conditions: Cell-free medium, green autofluorescence 485/535 nm; series mostly up to 91.3 µM
# [15] = qHTS assay to test for compound auto fluorescence at 460 nm (blue) in HepG2 cells (AID 720687); conditions: autofluorescence 405/460 nm, 1 h; series mostly up to 91.3 µM
# Outline: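 Blue-channel autofluorescence (Ex/Em 405/460 nm, triamterene-equivalent) was measured after 1 hr compound exposure at 37 C, 5% CO2. Cells were HepG2, plated overnight at 37 C in MEM plus 10% FBS.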
# [16] = target: Glucocorticoid receptor (Homo sapiens) (UniProt P04150); test: qHTS assay to identify small molecule agonists of the glucocorticoid receptor (GR) signaling pathway (AID 720691; active = well fitted activation curve with a large enough effect in the signal ratio in the repeat runs, not every such curve was filed as active; the % refers to the signal ratio); conditions: GR-bla HeLa, beta-lactamase reporter ratio, 18 h; series mostly up to 62.4 µM
# Outline: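 Agonist mode in a HeLa line carrying a GRE-controlled beta-lactamase reporter. Compounds act for 18 h at 37 C before a 2 h room-temperature FRET substrate step and fluorescence reading.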
# [17] = target: Glucocorticoid receptor (Homo sapiens) (UniProt P04150); test: qHTS assay to identify small molecule antagonists of the glucocorticoid receptor (GR) signaling pathway (AID 720692; active = well fitted inhibition curve with a large enough effect in the signal ratio in the repeat runs, not every such curve was filed as active; the % refers to the signal ratio); conditions: GR-bla HeLa, beta-lactamase FRET ratio, dexamethasone-stimulated, 18 h; series mostly up to 58.5 µM
# Outline: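 Cells plated, rested 4 h at 37 C/5% CO2; compounds in DMSO pin-transferred; dexamethasone added to 5 nM final; 18 h at 37 C; B/G FRET substrate added, 2 h room temperature; fluorescence measured.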
# [18] = qHTS assay for small molecule disruptors of the mitochondrial membrane potential (AID 720635); conditions: HepG2 mitochondrial membrane potential, Mito-MPS dye ratio; series mostly up to 83.2 µM
# Outline: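 Mitochondrial membrane potential tracked with Mito-MPS dye, red aggregates (ex 540/em 590 nm) against green monomers (ex 490/em 535 nm). Compound treatment 1 hr at 37C, dye 30 min in HepG2.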
# [19] = qHTS assay to test for compound auto fluorescence at 590 nm (red) in HepG2 cell free culture (AID 720684); conditions: cell-free medium autofluorescence, red 540/590 nm; series mostly up to 91.3 µM
# Outline: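 Plate contents were MEM with 10% FBS plus test compound or DMSO, no cells. Fluorescence was recorded with 540 nm excitation and 590 nm emission.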
# Sequence of Glucocorticoid receptor (Homo sapiens) (P04150 whole entry, looked up): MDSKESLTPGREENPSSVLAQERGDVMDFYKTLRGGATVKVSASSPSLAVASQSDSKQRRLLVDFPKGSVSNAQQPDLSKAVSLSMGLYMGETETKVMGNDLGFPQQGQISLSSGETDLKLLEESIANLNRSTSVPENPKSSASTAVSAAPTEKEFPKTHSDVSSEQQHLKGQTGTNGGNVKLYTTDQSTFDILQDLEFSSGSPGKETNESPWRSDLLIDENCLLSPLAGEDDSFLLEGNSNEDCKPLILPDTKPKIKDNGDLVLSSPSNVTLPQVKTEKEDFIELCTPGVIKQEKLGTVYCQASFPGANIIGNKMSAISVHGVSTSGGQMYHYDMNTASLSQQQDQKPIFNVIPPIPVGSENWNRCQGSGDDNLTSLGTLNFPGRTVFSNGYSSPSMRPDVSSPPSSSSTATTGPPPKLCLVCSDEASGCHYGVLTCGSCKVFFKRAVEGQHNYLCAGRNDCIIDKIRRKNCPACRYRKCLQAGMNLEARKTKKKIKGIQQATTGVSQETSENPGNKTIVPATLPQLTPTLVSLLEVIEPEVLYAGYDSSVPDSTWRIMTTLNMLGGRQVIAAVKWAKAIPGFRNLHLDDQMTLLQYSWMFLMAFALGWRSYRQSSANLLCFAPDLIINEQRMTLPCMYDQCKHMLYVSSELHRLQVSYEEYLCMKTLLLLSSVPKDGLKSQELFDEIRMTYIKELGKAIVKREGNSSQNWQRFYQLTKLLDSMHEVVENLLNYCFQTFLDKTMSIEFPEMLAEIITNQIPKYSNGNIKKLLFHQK
Structure (SMILES),outcome [1],Potency [2],Potency [3],Potency [4],outcome [5],outcome [6],outcome [7],outcome [8],outcome [9],outcome [10],outcome [11],outcome [12],outcome [13],outcome [14],outcome [15],Potency [16],Potency [17],Potency [18],outcome [19]
O=C(NC(O)C(Cl)(Cl)Cl)NC(O)C(Cl)(Cl)Cl (stereo not given),inactive,inactive,inactive,inactive,inactive,inactive,inactive,inactive,inactive,inactive,inactive,inactive,inactive,inactive,inactive,inactive,inactive,–,–
CCN[C@@H](C)Cc1cccc(C(F)(F)F)c1,inactive,inactive,–,inactive,inactive,inactive,inactive,inactive,–,inactive,inactive,inactive,inactive,inactive,inactive,–,–,inactive,–
Cc1ccc2cc(C)ccc2c1,inactive,inactive,–,inactive,inactive,inactive,inactive,inactive,inactive,inactive,inactive,inactive,inactive,–,inactive,inactive,inactive,–,inactive
O=P(O)(O)c1ccccc1,inactive,inactive,–,inactive,inactive,inactive,inactive,inactive,inactive,inactive,inactive,inactive,inactive,inactive,inactive,–,–,inactive,inactive
C[C@H](N)C(=O)c1ccccc1,inactive,inactive,–,inactive,inactive,inactive,inactive,inactive,inactive,inactive,inactive,inactive,inactive,inactive,inactive,–,inactive,inactive,–
CS(=O)(=O)c1ccc(C(=O)C2C(=O)CCCC2=O)c(Cl)c1COCC(F)(F)F,inactive,inactive,inactive,inactive,inactive,inactive,inactive,inactive,inactive,inactive,–,inactive,inactive,inactive,inactive,inactive,–,–,inactive
CC[C@H](O)C(C[C@H](C)N(C)C)(c1ccccc1)c1ccccc1,inactive,inactive,–,inactive,inactive,inactive,inactive,inactive,inactive,inactive,inactive,inactive,inactive,–,inactive,inactive,inactive,–,inactive
CC[C@@H](CO)NC(=O)[C@@H]1C=C2c3cccc4c3c(cn4C)C[C@H]2N(C)C1,inactive,inactive,inactive,inactive,inactive,inactive,–,inactive,inactive,inactive,inactive,inactive,inactive,inactive,inactive,–,–,–,inactive
Cc1ccc(S(=O)(=O)N[C@@H](CCCCN)C(=O)CCl)cc1,–,–,29.8 µM (active),inactive,inactive,inactive,inactive,inactive,inactive,inactive,inactive,inactive,inactive,inactive,inactive,inactive,–,–,inactive
CCCC[N+](=O)[O-],inactive,inactive,inactive,inactive,inactive,inactive,inactive,inactive,inactive,inactive,inactive,inactive,inactive,–,inactive,–,–,–,inactive
CN(C)CCN(C)C,inactive,–,inactive,inactive,inactive,inactive,inactive,inactive,inactive,inactive,–,inactive,inactive,inactive,inactive,inactive,–,–,inactive
C#CC(C)(C)O,inactive,inactive,inactive,inactive,inactive,inactive,inactive,inactive,inactive,inactive,inactive,inactive,inactive,inactive,inactive,–,–,–,–
COc1ccc(C=O)cc1O,inactive,inactive,inactive,inactive,inactive,inactive,inactive,inactive,inactive,inactive,inactive,inactive,inactive,–,inactive,inactive,inactive,–,–
O=C(O)C(Cl)Br (stereo not given),–,inactive,inactive,inactive,inactive,inactive,inactive,inactive,inactive,inactive,inactive,inactive,inactive,inactive,inactive,inactive,–,–,inactive
CN=CNc1ccc(C)cc1C,inactive,inactive,inactive,inactive,inactive,inactive,inactive,inactive,–,inactive,inactive,inactive,inactive,–,inactive,inactive,inactive,–,inactive
CC(C)[C@]12CC(=O)[C@H](C)[C@H]1C2,inactive,inactive,–,inactive,inactive,inactive,inactive,inactive,inactive,inactive,inactive,inactive,inactive,inactive,inactive,–,–,inactive,–
O=c1[nH]c2ccccc2o1,inactive,–,–,inactive,inactive,inactive,inactive,inactive,inactive,inactive,inactive,inactive,inactive,inactive,inactive,inactive,–,inactive,inactive
CCOC(=O)C(Cl)Cc1cc(-n2nc(C)n(C(F)F)c2=O)c(F)cc1Cl (stereo not given),inactive,inactive,inactive,–,inactive,inactive,inactive,inactive,inactive,inactive,–,inactive,inactive,inactive,inactive,inactive,–,–,inactive

# Reference: PubChem BioAssay (Tox21)
